The full list was thinned out, with hits kept by preference.
Tg IFNy HTS = T. gondii growth inhibition under IFN-gamma | Toxoplasma gondii growth in IFN-gamma-treated host cells; stronger effect = lower value | activity change, negative = inhibition, % (test concentration not listed) | 3.8% of 69,000 active; in the data active = activity change below about -70%, passing the limit was not always enough;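 note: host cells are HeLa cells infected with Toxoplasma gondii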
Each line names hits and unclear results; the compound was inactive in the other large screens; ! = repeats disagree.

Cn1cnnc1CC1CCN(C(=O)c2cccc(Cn3cccn3)c2)CC1	none
CCOc1ccccc1CN(C)Cc1cc(-c2ccncc2)no1	none
O=C(Nc1cc(C(F)(F)F)cc(C(F)(F)F)c1)NC1CCc2ccccc2O1 (stereo not given)	Tg IFNy HTS -82
Cc1ccc(S(=O)(=O)NCCc2nc3ccccc3n2C)s1	none
Cn1c(CN2CCCC(Cc3nc4ccccc4[nH]3)C2)nc2ccccc21 (stereo not given)	none
COc1ccc(S(=O)(=O)Nc2ccc3c(c2)C(=O)N([C@@H](C)CO)C[C@@H](C)[C@H](CN(C)Cc2ccc(C(F)(F)F)cc2)OCCCC[C@H](C)O3)cc1	Tg IFNy HTS -90.3
Cn1c(SCc2ccccc2)nnc1-c1ccc(C(C)(C)C)cc1	none
COc1ccc(-c2coc3cc(O)ccc3c2=O)c(O)c1O	none
Cc1cc(C)cc(C(=O)N2CCC3(CC2)NC(=O)c2cc(Cl)ccc2N3C)c1	none
CN(Cc1cccc2ncccc12)C(=O)c1cnn(-c2ccc(F)cc2)c1	none
Cc1cc(C(=O)Nc2ccc3c(c2)C(=O)N(C)[C@H]2CC[C@@H](CC(=O)NCc4ccc(-c5ccccc5)cc4)O[C@H]2CO3)no1	Tg IFNy HTS -79
COc1ccc(S(=O)(=O)N(C)C[C@@H]2Oc3c(NC(=O)c4nc5ccccc5s4)cccc3C(=O)N([C@H](C)CO)C[C@@H]2C)cc1	none
O=C(NC1CCCCCC1)c1nc(Nc2ccccc2)c2ccccc2n1	Tg IFNy HTS -85
CN(Cc1cc(-c2ccncc2)no1)Cc1ccc(Cl)s1	none
COc1ccc(CCNC(=O)c2nnn(Cc3nc(-c4ccc(C)cc4)oc3C)c2C)cc1OC	none
Cc1nc(SCc2cc(=O)[nH][nH]2)c2oc3ccccc3c2n1	none
Cc1cccc(-c2nc(Cn3nnc(C(=O)NCc4ccc5c(c4)OCO5)c3C)c(C)o2)c1	Tg IFNy HTS -95
CCC[C@H](NC(=O)[C@@H]1[C@H]2CCC[C@H]2CN1C(=O)[C@@H](NC(=O)[C@@H](NC(=O)c1cnccn1)C1CCCCC1)C(C)(C)C)C(=O)C(=O)NC1CC1	Tg IFNy HTS -74
O=C(CNC(=O)c1ccc(Cl)cc1)NO	none
Cc1ccc(S(=O)(=O)N2CCC3(CC3C(=O)Nc3cccc(F)c3)C2)cc1F (stereo not given)	none
Cc1ccc(-c2nc(Cn3nnc(C(=O)NCCCc4ccccc4)c3C)c(C)o2)cc1	none
Cc1ccc(CNC(=O)Cn2c(=O)cc(C(=O)N3CCc4ccccc4C3)c3ccccc32)cc1	none
Cc1cnn(Cc2nc(-c3ccc(NC(=O)c4c(F)cccc4Cl)cc3)oc2C)c1	none
N[C@@H]1CC[C@@H](NS(=O)(=O)c2cccc(Oc3ccccc3)c2)C1	none
CSc1ccc(CN(CCO)Cc2ccc3c(C)cc(=O)oc3c2)cc1	none
COc1ccc(S(=O)(=O)N2CCC[C@H](Cn3nnc(-c4cccs4)n3)C2)cc1	none
COC[C@H]1CCCN1Cc1ccc(C(=O)Nc2cnn(C)c2)cc1	none
CN(C)[C@@H]1CCN(C(=O)C2CC=CC2)[C@H]1Cc1ccncc1	none
CCCC#Cc1ccc2c(c1)O[C@H](CN(C)Cc1ccccn1)[C@H](C)CN([C@@H](C)CO)S2(=O)=O	Tg IFNy HTS -94
Cc1nn(CC(=O)N2CCC(C)CC2)c(=O)c2nc(-c3ccccc3)sc12	none
COc1ccc(S(=O)(=O)Nc2ccc3c(c2)C(=O)N([C@@H](C)CO)C[C@@H](C)[C@@H](CN(C)Cc2ccc(C(F)(F)F)cc2)OCCCC[C@@H](C)O3)cc1	Tg IFNy HTS -109.0
COc1cc(OC)c(NC(=O)Nc2ccc(-c3nc(-c4ccccc4)co3)cc2)cc1Cl	Tg IFNy HTS -85
CC(C)NC(=O)c1cnc2n1CCN(Cc1nccn1C)C2	none
OCCn1cc(-c2ccc3c(c2)CC/C3=N\O)c(-c2ccncc2)n1	Tg IFNy HTS -78!
Cc1nnsc1CN(C)C(=O)c1n[nH]c2ccccc12	none
Cc1ccc(CCNC(=O)c2cc3cc(S(=O)(=O)N(C)C)ccc3n2Cc2ccncc2)cc1	none
Cc1cccc(CN2C[C@@H]3CN(C(=O)c4ccc[nH]4)C[C@H]3C2=O)c1	none
CS(=O)(=O)N1CC[C@@H]2[C@H]1CCN2C(=O)Cc1ccsc1	none
CNC(=O)c1cnn(-c2nc(N)c3ncn([C@@H]4O[C@H](CO)C(O)C4O)c3n2)c1 (stereo not given in full)	none
O=C1NC(=Nc2ccc(Cl)cc2)SC1Cc1ccccc1 (stereo not given)	Tg IFNy HTS -92
O=C(Cn1cccc(C(=O)NCC(F)F)c1=O)Nc1ccc(F)cc1	none
CCCCN(C)C(=O)c1cc2cccnc2n(Cc2ccccc2)c1=O	none
COc1ccc(S(=O)(=O)N(C)C[C@H]2Oc3c(NC(=O)c4nc5ccccc5s4)cccc3C(=O)N([C@@H](C)CO)C[C@H]2C)cc1	Tg IFNy HTS -82
CCOC(=O)C1CCN(C(=O)c2oc3ccc4c(c3c2C)C(=O)CC2(CCCCC2)O4)CC1	none
Cc1cccc(-c2nc(CSc3nc4c(c(=O)[nH]3)CN(Cc3ccc(F)cc3)CC4)c(C)o2)c1	none
c1cncc(COC2CCCN(Cc3ccc(-c4ccn[nH]4)o3)C2)c1 (stereo not given)	none
CC(C)N(CCC(N)=O)CC1CC=CCC1 (stereo not given)	none
COCCN1C(=O)CCC12CCC(NC(=O)c1cnc(C)cn1)CC2 (stereo not given)	none
COc1ccc(-c2ccc(C(=O)N(Cc3nccn3C)C3CC3)o2)cc1	none
COCCN(Cc1cnn(C)c1)C(=O)c1cccc(C(F)(F)F)c1	none
Cc1cc(C)c(NC(=O)c2nnn(Cc3nc(-c4ccc(Cl)cc4)oc3C)c2C)c(C)c1	none
Cc1ccccc1S(=O)(=O)NCC1CCN(Cc2cnn(C)c2)C1 (stereo not given)	none
COc1ccc(OCCNC(=O)c2cccs2)cc1	none
CCCCOc1ccc(NC(=O)CN2CCN(CC)CC2)cc1	none
O=C(NC(Cn1cccn1)c1ccccc1)c1cccc(-n2cnnc2)c1 (stereo not given)	none
Cc1ccc(S(=O)(=O)Nc2ccc3c(c2)C(=O)N([C@@H](C)CO)C[C@H](C)[C@@H](CN(C)Cc2ccc(C(F)(F)F)cc2)O3)cc1	none
Cc1c(Cl)cccc1NC(=O)NCC(c1cccnc1)c1c[nH]c2ccccc12 (stereo not given)	none
Cc1nn(Cc2nc(-c3ccc(NC(=O)c4cc(F)ccc4F)cc3)oc2C)c(C)c1C	none
CN1C(=O)c2cc(NC(=O)Nc3cccc(C#N)c3)ccc2OC[C@H]2O[C@@H](CC(=O)Nc3ccc4c(c3)CCC4)CC[C@@H]21	none
Cc1ccc(-c2ncc(CN(Cc3ccccc3)Cc3cccc(C)n3)cn2)cc1	Tg IFNy HTS -79
C[C@H]1CN([C@@H](C)CO)S(=O)(=O)c2ccc(C#CCC3CCCC3)cc2O[C@@H]1CN(C)C(=O)c1cnccn1	none
Cc1cc(C)c(NC(=O)c2nnn(Cc3nc(-c4ccccc4)oc3C)c2C)c(C)c1	Tg IFNy HTS -77
COc1ccc(C(=O)Nc2ccc(-c3nc(-c4ccc(C)cc4C)co3)cc2)cc1	none
CCCCOc1ccc(C(=O)NCCc2csc(-c3ccc(F)cc3)n2)cc1	none
COc1c(C)cccc1C(=O)N1CCC(c2nn(CCN)c3ncccc23)C1 (stereo not given)	none
COc1cc(OC)c2nc(NCCC(N)=O)cc(C)c2c1	none
C=CCn1c(=O)c(C(=O)Nc2cccc(CC)c2)c(O)c2ccccc21	none
Cc1ccccc1C(=O)N1CSC[C@@H]1C(=O)NCCc1csc(-c2ccccc2)n1	none
CC(C)(C(=O)N1CCCC1c1nc(-c2cccnc2)n[nH]1)c1ccc(Cl)cc1 (stereo not given)	none
CCn1c2c(ccc1=O)CC(NS(=O)(=O)c1cn(C)cn1)CC2 (stereo not given)	none
CCN(CC)CCN(Cc1ccc(-c2ccc(C(F)(F)F)cc2)cc1)C(=O)Cn1c(SCc2ccc(F)cc2)nc(=O)c2c1CCC2	Tg IFNy HTS -76.1
COc1cc(Nc2c(C#N)cnc3cc(OCCCN4CCN(C)CC4)c(OC)cc23)c(Cl)cc1Cl	Tg IFNy HTS -79
Cc1ccc(CN2C[C@@H]3c4nc(N5CCCC(C)C5)ncc4CS(=O)(=O)[C@H]3C2)cc1 (stereo not given in full)	none
CC[C@@H](C(=O)O)[C@@H]1O[C@@H]([C@@H](C)[C@H](O)[C@H](C)C(=O)[C@H](CC)[C@H]2O[C@]3(C=C[C@@H](O)[C@]4(CC[C@@](C)(C5CC[C@](O)(CC)[C@H](C)O5)O4)O3)[C@H](C)C[C@@H]2C)[C@@H](C)C[C@H]1C (stereo not given in full)	Tg IFNy HTS -81
CCC(C)Nc1ncnc2cc(OC)c(OC)cc12 (stereo not given)	none

Assay outcomes deposited in PubChem BioAssay by Broad Institute.
